# Source: PubChem (National Center for Advancing Translational Sciences (NCATS))
# Hits are enriched below; roughly 6.7% of the tested compounds scored in any of these assays.
# MCF10A rereplic – induces DNA re-replication in MCF 10a normal breast cells; MCF 10A DNA re-replication, Hoechst nuclear intensity, 48 h; Potency, µM (titrated, usually from 46.1 µM), for inactives: top-dose activity, positive = re-replication, hits mostly activators; hit rate 2.9% among 350,000; AID 624296; note: % of control where 0% means no effect; nearly all actives have a fitted effect of over 50% in size
# SW480 rerep – inducers of DNA re-replication in SW480 colon cancer cells; Potency, µM (highest dose often 46.1 µM), for inactives: top-dose re-replication activation, usual class: activators; hit rate 1.8% among 340,000; SW480 DNA re-replication, Hoechst DNA content imaging, 48 h; note: % of control where 0% means no effect; nearly all actives have a fitted effect of over 55% in size
#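 Readout is total intensity of Hoechst-stained nuclei, excited at 405 nm and collected at 500-530 nm. Compound treatment lasted 48 hr at 37 C in 5% CO2 before staining.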
# PINK1 modulator – changes PINK1 expression; PINK1 immunofluorescence, high-content cytometry, 24 h; Potency, µM (doses to about 76.6 µM), without a hit: at the highest dose activation (PINK1 increase), actives largely listed as activators; hit rate 0.2% among 410,000; AID 624263; active = well fitted activation curve with a large enough effect; inconclusive = small, poorly fitted or top-dose-only effect; cell line not stated here; note: % of control where 0% means no effect; nearly all actives have a fitted effect of over 65% in size
#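 A stable cell line was treated with compounds at 5 concentrations for 24 hours, with CCCP as control. PINK1 levels and mitochondrial localization were measured by immunofluorescence with mitochondrial, cell and nuclear markers after fixation, read by laser-scanning cytometry.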
# KB-V1 cytotox – KB-V1 MDR subline cytotoxicity; hit rate 3.4% among 400,000; Potency, µM (series often up to 46.1 µM), hits mostly cytotoxic; KB-V1 MDR cells viability, CellTiter-Glo, 72 h; AID 1347076; note: % is set by controls: 0 for no effect and ±100 for the full control effect; nearly all actives have a fitted effect of over 60% in size
#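 Compound-treated KB-V1 multidrug-resistant cells, 72 h, 37 degrees C; viability by CellTiter-Glo. Fitted qHTS curves give the values.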
# KB-3-1 cytotox – kills parental KB-3-1 adenocarcinoma cells. KB-3-1 viability, CellTiter-Glo ATP luminescence, 72 h. Potency, µM (highest dose often 46.1 µM), hits mostly cytotoxic. hit rate 1.4% among 400,000; note: % is set by controls: 0 for no effect and ±100 for the full control effect; nearly all actives have a fitted effect of over 60% in size
#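 Luminescent ATP read-out (CellTiter-Glo) measures survival of drug-naive KB-3-1 cells after 72 h compound exposure at 37 °C. Titration series was screened from lowest to highest concentration, with DMSO vehicle plates as background controls.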
# * hit, by the source's call; i = inactive; ? = inconclusive; / = no result shown; [ ] = remark or other dose. Unless noted, calls come from the whole dose curve; as a rule, active = well fitted curve in the direction sought with a large enough effect; inconclusive = small, poorly fitted or top-dose-only effect, or another doubt; inactive = no such curve, though single readings can be large; an effect the other way counts as inactive or inconclusive. Potency is the fitted concentration of half-maximal effect.
SMILES,MCF10A rereplic,SW480 rerep,PINK1 modulator,KB-V1 cytotox,KB-3-1 cytotox
CCOC(=O)N1CCN(C(=O)COc2ccc(Br)cc2Cl)CC1,0%,0%,36%[38.3 µM],7.3µM*,i
CN(C)c1nc(N/N=C/c2ccccc2O)nc(Nc2ccc(F)cc2)n1,10µM*,5.8µM*,15%,?,?
Cc1c(C(=O)N(C)C)sc2c1c(=O)n(-c1ccc(Cl)c(Cl)c1)c(=O)n2CC(=O)N1CCCCC1C (configuration not stated),/,/,0%,/,/
CN[C@H]1CCc2cc(OC)c(OC)c(OC)c2-c2ccc(OC)c(=O)cc21,?,?,1%,1.2µM*,0.029µM*
O=C(Cn1c(=O)n(-c2ccc(F)cc2)c(=O)c2sc3ccccc3c21)N1CCCC1,/,/,2%,i,i
CC(=O)N1CCCc2ccc(NS(=O)(=O)c3ccccc3)cc21,20%,6.5µM*,0%,?,i
O=C1CN(C(=O)c2ccc(S(=O)(=O)N3CCCCC3)cc2)C(c2ccc(F)cc2)c2cc(Cl)ccc2N1 (configuration not stated),/,/,0%,i,?
Cc1ccc2c(CC(=O)NC3CCS(=O)(=O)C3)coc2c1C (configuration not stated),5%,-6%,3%,?,i
CC1CC(C)(C)CC2(C1)NC(=O)N(CC(=O)OCc1ccc(Br)cc1)C2=O (configuration not stated),?,4%,12%,16µM*,i
Cc1ccc(C)c(S(=O)(=O)N(C)c2ccc(OC(=O)CN3C(=O)NC4(CCCC4)C3=O)cc2)c1,-11%,-6%,-1%,i,i
C[C@H](CO)N1C[C@H](C)[C@H](CN(C)S(=O)(=O)c2cccs2)Oc2ccc(NC(=O)Nc3ccc4c(c3)OCO4)cc2CC1=O,?,16µM*,2%,?,?
CCCC(=O)N1CCCC1(C)C(=O)NCCc1ccccn1 (configuration not stated),/,/,1%,i,i
Cc1ccc(S(=O)(=O)N(C)CC(=O)N(C)Cc2cccs2)cc1,/,/,0%,i,i
CCCCOc1ccccc1C1CC(=O)Nc2cc(C)c(C)cc21 (configuration not stated),/,/,1%,?,?
COc1ccc(NC(C)=O)cc1S(=O)(=O)N1CCc2ccccc21,?,-6%,3%,i,i
C(=N\NC(=Nc1ccccc1)c1ccccn1)/c1ccccn1,?,?,-2%,16µM*,?
c1ccc2c(c1)OCC(c1nnc3sc(-c4ccc5c(c4)OCO5)nn13)O2 (configuration not stated),3%,12%,-3%,i,i
O=C(NCCc1ccccc1)C1CC(=O)N(c2ccc3c(c2)OCCO3)C1 (configuration not stated),-3%,-4%,1%,i,i
COc1cc(NC(=O)Cn2ncc(Cl)c(Cl)c2=O)c(C)cc1[N+](=O)[O-],3.7µM*,?,-1%,i,i
Cc1ccc(S(=O)(=O)N2CCN(C(C)C(=O)NCC(C)c3ccccc3)CC2)cc1 (configuration not stated),4%,9%,-1%,i,i
Cc1ccc(-n2cc(CN3CCN(C(=O)c4ncn[nH]4)CC3)c(-c3ccc(F)cc3)n2)cc1,4%,2%,0%,?,i
O=C(c1ccc(Cl)cc1)C1CCN(C(=O)NC2CCCCC2)CC1,24%,-1%,1%[38.3 µM],2.3µM*,i
COc1ccccc1-n1cnc2cc(NS(=O)(=O)c3ccc(Br)cc3)ccc21,?,14%,0%,12µM*,i
COCCNc1ncnc2c1ncn2[C@H]1CN(Cc2ccc(-c3ccccc3)cc2)C[C@@H](CO)O1,/,/,2%,i,i
Cc1ccc2nc(SCc3ccccc3)c(C=O)c(=O)n2c1,1%,-13%,10%,8.2µM*,i
SMILES,MCF10A rereplic,SW480 rerep,PINK1 modulator,KB-V1 cytotox,KB-3-1 cytotox
CCOC(=O)N1CCN(C(=O)c2ccc(-c3ccccc3OC)nc2N2CCC(N3CCCC(CO)C3)CC2)CC1 (configuration not stated),/,/,0%,/,/
COc1cc(CNc2nc(C)c(-c3ccn(C4Cc5ccccc5C4)n3)s2)cc2c1OCO2,/,/,6%,/,/
Cc1cccc(NC2=C(Cl)C(=O)OC2OC(=O)c2ccco2)c1 (configuration not stated),?,4.6µM*,5%,i,i
COc1ccccc1-n1cnc2cc(NCc3cccs3)ccc21,1.5µM*,2.1µM*,-1%,?,1.2µM*
CC1=CN2C(=N)/C(=C/c3cn(CCCOc4ccccc4C)c4ccccc34)C(=O)N=C2S1,22%,15µM*,3%,i,i
C#C[C@]1(O)CCC2C3CCC4=CC(=O)CC[C@@H]4C3CC[C@@]21C (some centres not stated),-4%,-6%,3%,2.9µM*,?
